High-throughput results: PubChem BioAssay, National Center for Advancing Translational Sciences (NCATS)
HT1080 IDH1KD tx: qHTS for induction of synthetic lethality in tumor cells producing 2HG: qHTS for the HT-1080-IDH1KD cell line; HT-1080 IDH1 knockdown viability, ATP luminescence, 48 h; Potency, µM (doses to about 46.1 µM), without a hit: top-dose activity, negative = toxicity, usual class: cytotoxic; actives 2% (n = 360,000); AID 686971, 2013;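 note: 0% = DMSO wells and -100% = cell-free medium wells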
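IDH1KD HT-1080 cells, 750/well, RPMI + 5% FBS; compound pinned after 2 h settling; 48 h, 37 °C; CellTiter-Glo luminescence; % activity normalised to DMSO and no-cell wells; curves fitted, classed by r2 and efficacy.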
TGFb SMAD3 inh: qHTS for Inhibitors of TGF-b; actives 1.2% (n = 410,000); Potency, µM (doses to about 46.1 µM), for the others: top-dose activity, negative = inhibition, most hits filed as inhibitors; AID 588855, 2011; HepG2 CAGA-GFP TGF-b/SMAD3 reporter, GFP fluorescence, 18 h; TGF-beta stimulated, 500 pg/mL final; note: % is set by controls: 0 for no effect and ±100 for the full control effect; nearly all actives have a fitted effect of over 65% in size
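HEPG2 CAGA-GFP reporter cells (1000/well, DMEM with 1% FBS) received compounds, then recombinant TGF-beta at 500 pg/mL final for 18 hours at 37 degrees C. Per-cell GFP summed per well was normalised to unstimulated and stimulated DMSO controls before curve fitting.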
TDP1 cell noCPT: qHTS for Inhibitors of human tyrosyl-DNA phosphodiesterase 1 (TDP1): qHTS in cells in absence of CPT; DT40 Tdp1-/- hTDP1 cells, no CPT, ATP luminescence, 48 h; AID 686978, 2013; Potency, µM (doses to about 46.2 µM), for the others: top-dose activity change, negative = growth inhibition, usual class: inhibitors; actives 15% (n = 420,000); note: % is set by controls: 0 for no effect and ±100 for the full control effect; nearly all actives have a fitted effect of over 55% in size
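Camptothecin absent (DMSO only). Human TDP1-complemented DT40 knockout cells, 400 cells/well, 37 °C for minimum 48 hr; ATP measured via CellTiter-Glo, 30 min dark incubation, luminescence.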
HepG2 viability: qHTS for Inhibitors of TGF-b: Cytotox Counterscreen; HepG2 CAGA-GFP viability, ATP luminescence, 18 h; Potency, µM (highest dose often 46.1 µM), without a hit: at the highest dose activity change, negative = cytotoxicity, actives largely listed as cytotoxic; actives 0.76% (n = 410,000); AID 588856, 2011
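HepG2 CAGA-GFP cells (1000/well, DMEM with 1% FBS) received compound, then TGF-beta at 500 pg/mL final, and were incubated 18 hours at 37 degrees C. Viability was read by CellTiter-Glo luminescence. Media-only wells were set as complete cell-killing and DMSO as no toxicity.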
DT40 TDP1 CPT: qHTS for Inhibitors of human tyrosyl-DNA phosphodiesterase 1 (TDP1): qHTS in cells in presence of CPT. AID 686979, 2013. Potency, µM (series often up to 46.2 µM), inactives show at the highest dose activity change, negative = growth inhibition, actives largely listed as inhibitors. chicken DT40 Tdp1-/-;hTDP1 cells + 20 nM CPT, ATP luminescence, 48 h. actives 12% (n = 420,000); note: % is set by controls: 0 for no effect and ±100 for the full control effect; nearly all actives have a fitted effect of over 55% in size
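Chicken DT40 Tdp1-/- cells complemented with human TDP1, 400 cells/well, exposed to compounds plus 20 nM camptothecin for at least 48 h at 37 C; viability read as ATP content by CellTiter-Glo luminescence.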
HT1080NT lethal: qHTS for induction of synthetic lethality in tumor cells producing 2HG: qHTS for the HT-1080-NT fibrosarcoma cell line; AID 686970, 2013; HT-1080-NT fibrosarcoma viability, CellTiter-Glo ATP luminescence, 48 h; Potency, µM (highest dose often 46.1 µM), inactives show top-dose activity, negative = less viability, most hits filed as cytotoxic; actives 1.6% (n = 360,000);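 note: NT is the 2HG producing partner of a matched IDH1 knockdown line; 0% = DMSO-treated cells and -100% = media-only wells without cells; nearly all actives have a fitted effect of over 55% in size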
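750 cells/well, RPMI + 5% FBS; 2 h settle, compound pin-transfer, 48 h at 37 degrees C. CellTiter-Glo 10 min RT, luminescence. Normalized to DMSO and media-only wells.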
Numbers without * were called inactive; ? = inconclusive; nt = not tested or not shown; [ ] = remark or other dose. Compounds with a hit are over-represented: about 17% of the library has one in this group of screens. Calls come from the whole dose curve; as a rule, active = well fitted curve in the direction sought with a large enough effect; inconclusive = small, poorly fitted or top-dose-only effect, or another doubt; inactive = no such curve, though single readings can be large; an effect the other way counts as inactive or inconclusive. Potency is the fitted concentration of half-maximal effect.

SMILES | HT1080 IDH1KD tx | TGFb SMAD3 inh | TDP1 cell noCPT | HepG2 viability | DT40 TDP1 CPT | HT1080NT lethal
Cc1cccc([C@H]2[C@@H]3C=CCC[C@@H]3C(=O)N2Cc2ccccc2)c1 | -0.7% | ? | ? | -9.1% | ? | 13.6%
COc1ccc(S(=O)(=O)Nc2ccccc2)cc1 | -15.6% | -1.9% | -27.1% | -1.1% | 21.2% | -17.6%
CC1(C(=O)Nc2ncc(Cc3ccc(Br)cc3)s2)Cc2ccccc2C(=O)O1 (configuration not stated) | nt | ? | 23.1µM* | -20.5% | 23.1µM* | nt
COc1ccc(C(C)=O)cc1COC(=O)C1CCN(C(=O)c2ccc(Cl)cc2)CC1 | 6.8% | -3.3% | 26.7% | -13.6% | -2.0% | 0.9%
CC(=O)n1cc(CO)c2ccccc21 | -4.2% | -3.8% | -2.7% | 2.7% | -11.9% | -2.2%
O=C(N/N=C\c1ccc([N+](=O)[O-])s1)c1cncc(Br)c1 | 6.51µM* | 6.31µM* | 3.26µM* | 3.55µM* | 5.17µM* | ?
CCN(c1ccccc1)c1nnc(NC(=O)Nc2cccc(C(F)(F)F)c2)s1 | nt | 27.7% | -24.0% | 1.7% | -22.0% | nt
CCCN(CCC)CC(O)Cn1cc(/C=C/C(=O)c2cccs2)c2ccccc21 (configuration not stated) | -0.9% | -20.7% | ? | -20.4% | 18.4µM* | -7.3%
CC(C)OC(=O)c1ccc(NC(=O)Cn2c(-c3nonc3N)nc3ccccc32)cc1 | ? | -18.7% | -12.8% | -47.3% | -1.5% | ?
CCOC(=O)C1CCCN(C(=O)Cn2ncn3c(cc4sc(CC)cc43)c2=O)C1 (configuration not stated) | nt | 0.0% | ? | -2.5% | 20.6µM* | nt
Cc1c(C(=O)N(C)Cc2cccc3ncccc23)cnn1-c1nccc(-c2ccccc2F)n1 | nt | nt | -28.2% | nt | -2.6% | nt
O=C(Cn1c(=O)c2cccn2c2ccc(F)cc21)NCCCN1CCN(c2ccccc2F)CC1 | ? | 1.2% | ? | -20.6% | ? | ?
COc1ccc(-n2c(SCC(=O)NCC3CCCO3)nc3ccccc32)cc1 (configuration not stated) | -5.3% | ? | -20.6% | 6.0% | -17.4% | -2.6%
N#Cc1cccc(NC(=O)C2CCN(c3ncccn3)CC2)c1 | nt | -17.5% | 3.1% | -1.0% | -15.6% | nt
O=C(Cn1ncc2c(=O)oc3ccccc3c21)N1CCN(c2ccccn2)CC1 | ? | -3.3% | -16.5% | -24.0% | 0.9% | ?
CN(c1ccccc1)c1ccc(/C=C/[N+](=O)[O-])cc1 | 5.8µM* | ? | 20.6µM* | 7.94µM* | 23.1µM* | 5.17µM*
CC(=O)NC(CC(C)C)C(=O)NC(Cc1ccccc1)C(=O)CCl (configuration not stated) | ? | ? | 2.59µM* | -43.7% | 2.31µM* | -14.1%
O=C(Nc1nc2cc3c(cc2s1)OCCO3)c1ccncc1 | -16.3% | -30.0% | 23.1µM* | -10.4% | ? | -3.2%
O=[N+]([O-])c1ccc(NCCNS(=O)(=O)c2ccccc2)cc1 | -5.6% | 2.9% | ? | -2.1% | -8.4% | -20.7%
CC(C)c1cnc2c(c1SCc1cccc(F)c1)c(=O)n(C)c(=O)n2C | nt | 0.0% | 23.1µM* | -21.6% | 16.4µM* | nt
Oc1ccc(Br)cc1C1C=C(c2ccc3c(c2)OCO3)NC(c2c(F)cccc2Cl)N1 (configuration not stated) | nt | ? | nt | -89.4% | nt | nt
O=C(O)c1cccc(/C=C2/C[C@@H]3[C@@H](/C=C/[C@@H](O)C4CCCCC4)[C@H](O)C[C@@H]3O2)c1 | nt | nt | -9.3% | nt | -3.3% | nt
COC(=O)c1ccc2c(=O)n(CCN3CCOCC3)c(SCC(=O)NCc3ccccc3)nc2c1 | 10.7% | 1.1% | -29.5% | -10.9% | 3.4% | 5.2%
CCn1c(SCC(N)=O)nc2sc3c(c2c1=O)CCN(C)C3 | -2.6% | 6.2% | 13µM* | 2.9% | 23.1µM* | 4.1%
Cc1ccc(NC(=O)C(C)n2nnc3sc4c(c3c2=O)CCCC4)cc1Cl (configuration not stated) | nt | 1.2% | 14.6µM* | -13.7% | ? | nt
SMILES | HT1080 IDH1KD tx | TGFb SMAD3 inh | TDP1 cell noCPT | HepG2 viability | DT40 TDP1 CPT | HT1080NT lethal
CN(Cc1ccco1)C(=O)c1cccc(S(=O)(=O)N2CCN(Cc3ccccc3)CC2)c1 | -0.3% | -0.2% | ? | -11.2% | ? | 4.8%
CCNc1ncc2nc(C)c(=O)n(C)c2n1 | nt | nt | -1.4% | nt | -1.1% | nt
Cc1ccc(C)c(OCCC(=O)Nc2ccccc2C(=O)NC2CC2)c1 | 9.3% | -1.6% | -13.9% | -16.6% | -7.3% | 4.0%
CC(=O)NC1=NN(C(C)=O)C(C)(c2ccc(C)o2)S1 (configuration not stated) | -1.0% | -5.7% | 0.2% | -15.7% | 22.4% | 3.3%
COCCCNC(=O)CCCn1c(=O)c2cccn2c2cccnc21 | nt | -25.5% | -9.7% | -14.5% | 0.2% | nt
Oc1ccc(Cl)cc1CNc1cnc2ccccc2c1 | ? | ? | 29.1µM* | -39.3% | ? | -23.7%
O=c1[nH]cc(-c2ccc(Br)cc2)n1Cc1ccccc1 | 1.0% | -29.1% | ? | -35.2% | ? | -1.6%
NC(=O)NC(Cc1ccccc1)C(=O)NCC1(N2CCCCC2)CCCCC1 (configuration not stated) | 13.3% | -2.9% | -36.6% | 3.55µM* | -14.6% | 3.0%
CCNC(=O)C1CCCN(C(=O)c2ccc(C(F)(F)F)cc2)CC1 (configuration not stated) | 24.2% | -13.2% | -6.8% | -28.4% | -6.1% | 30.0%
Cc1ccc(-n2c(N)c(C(=O)Nc3c(C)n(C)n(-c4ccccc4)c3=O)c3nc4ccccc4nc32)cc1 | -7.0% | 15.1% | ? | 2.9% | ? | -2.6%
Cc1cccc(-c2cc(C(=O)Nc3c(C)n(C)n(-c4ccccc4)c3=O)c3ccccc3n2)c1 | 4.4% | -5.9% | 14.6µM* | -27.0% | 25.9µM* | -14.9%
O=C(NC1CCCCC1)C(c1ccc2ncccc2c1)N(Cc1ccccc1)C(=O)c1cccs1 (configuration not stated) | ? | -24.7% | 17.8µM* | -4.3% | ? | ?
CN(C(=O)Cn1cc([N+](=O)[O-])ccc1=O)C1CCCCC1 | 7.8% | 7.8% | -11.1% | -0.1% | -10.1% | 0.3%
BrC(/C=N/Nc1nc(N2CCOCC2)nc(N2CCOCC2)n1)=C/c1ccccc1 | -10.8% | ? | 20.6µM* | -72.0% | 16.4µM* | -6.1%
COc1ccc(Nc2cc(C)c3cc(NC(=O)COc4cccc(C)c4)ccc3n2)cc1 | nt | ? | 14.6µM* | -34.2% | 16.4µM* | nt
COC(=O)c1ccccc1-c1ccc(C(c2c(C)[nH][nH]c2=O)c2c(C)[nH][nH]c2=O)o1 | ? | -2.6% | 20.6µM* | -10.1% | ? | ?
